Assay results from PubChem BioAssay AID1963321 (National Center for Advancing Translational Sciences (NCATS), 2024).
Records with an inconclusive call do not appear. A call without a number means that no potency is given here. Calls of active or inactive are those of the source. The call rests on the fitted dose curve.

Biological target: cAMP-dependent protein kinase catalytic subunit alpha (Homo sapiens) (UniProt P17612)
Test: Protein Kinase A (PKA-HiBiT) enzymatic inhibition screen - Functional assay
Settings: luminescence; series mostly up to 57.5 µM
Text: National Center for Advancing Translational Sciences (NCATS),
National Institute of Health (NIH), Maryland
Discovery and optimization of novel protein-binding ligands underlies many of the methods and applications of biology, drug discovery, clinical diagnostics, and environmental toxicology. Assays for detecting the interaction of, for example, a molecule with a macromolecular target also referred to here as the target of interest (TOI) is dependent on a compatible output technology. Depending on the nature and knowledge surrounding the TOI, whether a receptor, enzyme, regulatory subunit or scaffold, or a sequence-defined nucleic acid folded into a complex tertiary structure, assay strategies can vary widely.
Here we exploit ligand-biased changes in the structural dynamics of the target protein to control reporter alpha complementation allowing a non-competitive, non-functional, non-separation measure of ligand-target interaction.
Using a chemical library of >1,200 compounds enriched for scaffolds known to be associated with the inhibition of firefly luciferase (FLuc) activity (PubChem AIDs 2309) we first illustrate and compare the Structural Dynamics Response (SDR) assay vs. the standard functional FLuc enzyme assay (2). Secondly, we show the specificity and sensitivity of the SDR for the Abelson tyrosine kinase (ABL1) compared to the serine/threonine protein kinase A, using an enriched chemical library of 128 compounds selected, in part, for activity annotated with ABL1 kinase activity using the Pharos database (3).
(1) A. S. Dixon et al., NanoLuc Complementation Reporter Optimized for Accurate Measurement of Protein Interactions in Cells. ACS Chem Biol 11, 400-408 (2016).
Chemistry & Biology, 19, 1060 - 1072 (2012).
(3) K. J. Kelleher et al., Pharos 2023: an integrated resource for the understudied human proteome. Nucleic Acids Res 51, D1405-D1416 (2023).
PROTOCOL TABLE (as described by Inglese J, Shamu CE and Guy RK. 2007)
SEQUENCE No. (e.g., 1, 2, 3, etc.); […] (e.g., C. elegans, Compounds, Incubation, Read, etc.); VALUE and DESCRIPTION.
1. Reagent. Dispense 4 uL PKA-N-HiBiT enzyme per well at a final enzyme concentration of 10 nM in buffer with 87.5 uM ATP (functional assay) into columns 2-48 of four replicate Greiner 1536-well white,solid bottom high base, medium plates per assay. Dispense respective buffer without enzyme at 4 uL/well in column 1 of assay plates using BioRaptr 2.
2. Compounds. Library compounds added at 23 nL/well by pin transfer. DMSO neutral control and H-89 positive control added at 25 nL/well, transfer by Mosquito dispenser.
3. Incubation. Incubate enzyme and compounds at room temperature for 30 min, protect from light.
4. Reagent. (Functional assay) Transfer 25 nL of kemptide peptide substrate to each well of four replicate kinase assay plates with Mosquito dispenser.
5. Incubation. (Functional assay) Kinase Enzyme incubated with peptide substrate for 3 h at room temperature, protected from light.
6. Reagent. (Functional assay) Add 4 uL/well of Kinase-Glo Plus reagent (Promega) to kinase activity assay plates.
7. Detector. (Functional assay) Luminescence measured using CCD-based camera (ViewLux) with settings as follows: Exposure, 1 sec; Gain, High; Speed, Slow; Binning, 2X.
Inglese J, Shamu CE and Guy RK, Reporting data from high throughput screening of small molecule libraries, Nature Chemical Biology, 2007, 3(8): 438-441. doi.org/10.1038/nchembio0807-438.

Structure (SMILES) | Potency
N#Cc1cn([C@@H]2O[C@H](CO)[C@H](O)[C@@H]2O)c2ncnc(N)c12 | inactive
C/C(O)=C(\C#N)C(=O)Nc1cc(Br)ccc1Br | inactive
O=[N+]([O-])O[C@H]1CO[C@H]2[C@@H]1OC[C@H]2O[N+](=O)[O-] | inactive
Cc1[nH]nc2ccc(-c3cncc(OC[C@@H](N)Cc4c[nH]c5ccccc45)c3)cc12 | 2010 nM (active)
CCNC(=O)C[C@@H]1N=C(c2ccc(Cl)cc2)c2cc(OC)ccc2-n2c(C)nnc21 | inactive
O=C(NCCCNc1nc(Nc2ccc(N3CCOCC3)cc2)ncc1C1CC1)C1CCC1 | inactive
